# L3MBTL1 block – blocks human L3MBTL1; AlphaScreen L3MBTL1–H3K9me1 peptide binding; Potency, µM (top dose mostly 57.1 µM), inactives show at the highest dose activity, negative = inhibition, hits mostly inhibitors; actives 0.66% (n = 230,000); Q9Y468; further: on the % scale 0 is the no-effect control and ±100 the full control effect; nearly all actives have a fitted effect of over 60% in size
# Target sequence (Q9Y468 whole entry, looked up): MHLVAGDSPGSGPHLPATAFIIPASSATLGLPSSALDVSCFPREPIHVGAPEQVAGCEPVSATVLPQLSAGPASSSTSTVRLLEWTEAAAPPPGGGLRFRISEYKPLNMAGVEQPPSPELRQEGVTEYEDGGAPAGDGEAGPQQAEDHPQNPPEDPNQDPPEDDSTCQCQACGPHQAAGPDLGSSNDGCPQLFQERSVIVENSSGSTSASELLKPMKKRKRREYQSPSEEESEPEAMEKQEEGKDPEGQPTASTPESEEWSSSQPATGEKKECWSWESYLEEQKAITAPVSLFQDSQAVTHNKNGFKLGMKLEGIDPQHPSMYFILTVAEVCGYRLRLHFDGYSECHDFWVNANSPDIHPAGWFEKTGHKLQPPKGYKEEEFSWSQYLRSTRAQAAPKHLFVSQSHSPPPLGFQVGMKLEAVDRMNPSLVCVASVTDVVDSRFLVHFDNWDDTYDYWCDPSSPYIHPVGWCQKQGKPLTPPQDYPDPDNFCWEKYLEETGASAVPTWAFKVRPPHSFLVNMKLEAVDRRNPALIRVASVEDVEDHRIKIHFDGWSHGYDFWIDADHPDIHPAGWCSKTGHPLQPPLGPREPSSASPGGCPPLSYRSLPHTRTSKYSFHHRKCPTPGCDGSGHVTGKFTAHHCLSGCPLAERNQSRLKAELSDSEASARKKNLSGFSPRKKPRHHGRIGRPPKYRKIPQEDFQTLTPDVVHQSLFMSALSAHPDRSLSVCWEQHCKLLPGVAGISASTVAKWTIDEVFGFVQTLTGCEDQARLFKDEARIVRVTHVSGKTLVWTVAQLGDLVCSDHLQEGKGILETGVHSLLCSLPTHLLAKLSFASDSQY
#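 L3MBTL1 50 nM + b-AHA-H3(1-15)K9me1 75 nM, 30 min RT; compound added, 30 min RT; streptavidin donor/Ni-chelate acceptor beads 10 ug/mL each final, 30 min RT dark; AlphaScreen read.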
# HP1b chromo inh – blocks HP1-beta chromodomain binding to methylated histone tails; AID 540317; Potency, µM (series often up to 114 µM), for inactives: top-dose activity change, negative = inhibition, hits mostly inhibitors; P83916; AlphaScreen HP1-beta / biotin-H3K9me3 peptide binding; actives 0.56% (n = 390,000); further: nearly all actives have a fitted effect of over 70% in size
#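 Compound inhibition of the preformed complex between 50 nM HP1-beta and 50 nM biotinylated H3K9me3 peptide was read by AlphaScreen. Buffer was PBS pH 7.4 with 0.01% Tween-20. Incubations ran 30 min at room temperature, with 10 ug/mL donor/acceptor beads.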
# JMJD2A Tudor inh – JMJD2A Tudor domain (human) inhibition; O75164; AlphaScreen JMJD2A-Tudor / H3K4me3 peptide binding; Potency, µM (doses to about 114 µM), inactives show at the top dose activity change, negative = inhibition, actives largely listed as inhibitors; actives 4.4% (n = 390,000); further: on the % scale 0 is the no-effect control and ±100 the full control effect; nearly all actives have a fitted effect of over 50% in size
# BAZ2B block – inhibitors of human BAZ2B bromodomain; Q9UIF8; AlphaScreen BAZ2B-H3K14Ac peptide displacement; Potency, µM (titrated, usually from 114 µM), inactives show at the top dose activity change, negative = inhibition, hits mostly inhibitors; actives 4.4% (n = 360,000); further: on the % scale 0 is the no-effect control and ±100 the full control effect; nearly all actives have a fitted effect of over 60% in size
#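 Inhibition is scored as reduced AlphaScreen emission. The BAZ2B/b-H3(5-23)K14Ac complex (50 nM each) in PBS pH 7.4, 0.01% Tween-20 meets compound (up to 110 uM) for 30 min at RT before bead addition.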
# Sfp PPTase inh – inhibitors of Bacillus subtilis Sfp phosphopantetheinyl transferase. Q9F4F7. Biochemical Sfp PPTase activity, qHTS. Potency, µM, for inactives: largest response in the series, negative = inhibition, most hits filed as inhibitors. actives 3.5% (n = 310,000);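 further: the enzyme is Sfp with the accession as filed and its product quenches rhodamine fluorescence; 0% = enzyme reaction without inhibitor and -100% = no enzyme wells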
#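 Fluorescence-quenching assay: 15 nM Sfp-PPTase preincubated 15 min at room temperature with compound, then 5 uM rhodamine-CoA and 12.5 uM BHQ-2-labelled YbbR peptide added. Fluorescence (ex 525/em 598 nm) read at start and after 30 min; difference gives rate.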
# G9a inh – inhibitors of human histone lysine methyltransferase G9a. Potency, µM (titrated, usually from 102 µM), for the others: at the highest dose activity, negative = inhibition, most hits filed as inhibitors. G9a H3K9 monomethylation, AlphaScreen, 2 h. actives 8.8% (n = 350,000); further: on the % scale 0 is the no-effect control and ±100 the full control effect; nearly all actives have a fitted effect of over 75% in size
#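 G9a (20 nM) preincubated 15 min RT with compounds, then 500 nM biotinylated H3K9 peptide and 20 uM SAM added; 2 h RT reaction. Monomethyl-H3K9 product detected by AlphaScreen with anti-H3K9me1 antibody, streptavidin donor and anti-rabbit IgG acceptor beads.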
# Active calls of the source: *; u = inconclusive; x = not tested or not shown; [ ] = dose if it differs, or a comment. Only some compounds are listed: those with a hit (about 12% of all), similar ones and a draw of the others. The call rests on the fitted dose curve; in most records, active means well fitted curve in the direction sought with a large enough effect; inconclusive means small, poorly fitted or top-dose-only effect, or another doubt; inactive means no such curve, though single readings can be large; an effect the other way counts as inactive or inconclusive. Potency means the concentration at half of the fitted maximal effect.
SMILES,L3MBTL1 block,HP1b chromo inh,JMJD2A Tudor inh,BAZ2B block,Sfp PPTase inh,G9a inh
COc1ccc(Oc2ncc3ncc(=O)n(C4CC4)c3n2)cc1,x,x,x,x,15.7%,4.8%[0.501 µM]
COC(=O)c1c(NC(=O)CN2CCN(C(=O)c3ccco3)CC2)c2c(C)cccc2n1C,x,30.8%,3.2%,-36.2%,20µM*,u
CC(=O)[C@H]1CC[C@H]2[C@@H]3C=CC4=CC(=O)CC[C@@]4(C)[C@@H]3CC[C@]12C,-7.4%,22.8%,-18.7%,7.2%,x,-10.2%[59 µM]
Cn1c(C(=O)NCCCN2CCOCC2)cc2c(=O)n(C)c3ccccc3c21,x,47.5%,-13.4%,10.3%,-8.7%,u
C=CCN(Cc1cccc(OC)c1OC)C(=O)Oc1ccccc1,7.2%,58.4%,5.9%,9.2%,x,25.8%[12.7 µM]
CCCS(=O)(=O)N1CCN(Cc2ccc(OCc3ccccc3)c(OC)c2)CC1,x,u,28.2µM*,x,x,x
CC(NC(=O)CN1C(=O)COc2ccc(Cl)cc21)c1ccccc1 (stereo not drawn),x,40.0%,-5.8%,-2.0%,x,0.7%[59 µM]
COc1ccccc1-n1nnnc1SCC(=O)NCC1CCCO1 (stereo not drawn),8.3%,26.1%,-10.3%,1.4%,x,56.2µM*
C#CCOCCOCCOCCNc1nc(N2CCN(C(=O)Cn3cc(CC(C)O)nn3)CC2)nc(N2CCN(C(=O)[C@H](CCCCN)n3cc(CCCC)nn3)CC2)n1 (stereo partly drawn),x,28.3%,-10.5%,x,x,x
COc1cc(Cl)c(C)cc1NC(=O)NC1COc2ccccc2C1 (stereo not drawn),x,8.4%[57 µM],-11.7%,7.0%,x,2.0%[59 µM]
Cn1c2ccccc2c2c(C(=O)N3CCN(c4ccccc4)CC3)cn(C3CCCC3)c(=O)c21,x,-29.2%,u,u,-4.1%,50.1µM*
O=C(O)C(Cc1c[nH]c2ccccc12)N1C(=O)C2C3c4ccccc4C(c4ccccc43)C2C1=O (stereo not drawn),-14.6%,17.5%,-11.4%,u,20.5%,25.1µM*
CCC/C=C(\CCC)C(NC(=O)OCC(C)C)c1ccccc1 (stereo not drawn),x,x,x,x,30.5%,x
N#CCSc1ccccc1NC(=O)CN1C(=O)C2CC=CCC2C1=O (stereo not drawn),-5.6%,9.6%,-15.7%,10.9%,x,44.7µM*
CC(C)c1ccc(NC(=O)c2cnn3c(C(F)F)cc(-c4ccccc4)nc23)cc1,x,-12.6%,-16.5%,-32.4%,x,-21.3%[59 µM]
O=C(c1ccc(-c2ccc([N+](=O)[O-])cc2)o1)N1CCCCCCC1,-19.9%,u,56.2µM*,39.8µM*,x,-4.5%[12.7 µM]
Cc1ccc(C(=O)OCCc2c(C)[nH]n(-c3ccccc3)c2=O)cc1,-4.4%,7.4%,-10.7%[57.1 µM],-28.5%,28.3%,77.0%[59 µM]
COc1ccc(N2CCN(C(=O)NCc3ccc(C)cc3)CC2)cc1,x,15.9%,-6.4%,-25.0%,18.1%,39.8µM*
CCn1c(SCC(=O)Nc2ccc(F)cc2)nnc1-c1cnccn1,x,6.9%,-4.7%,-8.9%,1.3%,96.8%
C[C@H](O/N=C1/[C@H]2O[C@@H]2[C@@H](O)[C@H]2[C@H]1CCn1c(=O)n(-c3ccccc3)c(=O)n12)c1cn([C@H]2COC[C@H]2O)nn1,x,x,x,x,11.2%,x
CCOC(=O)c1cccc(NC(=O)N2CCC(CN3CCCCCC3)CC2)c1,x,9.2%,-17.8%,-3.2%,x,-29.5%[59 µM]
O=C(COC(=O)C1CCC1)NCc1ccc(F)cc1,4.6%,18.3%,-15.1%,-6.0%,x,-5.0%[0.501 µM]
Cc1ccccc1CNC(=O)Cn1ncn2nc(-c3cccs3)cc2c1=O,x,52.7%,5.3%,-16.0%,x,-11.7%[59 µM]
CCOc1cc(/C=N/n2cnnc2)cc(Br)c1O,2.1%,-6.4%,-6.8%,-7.3%,8.3%,u
C=C[C@]1(C)C=C2CCC3[C@](C)(CCC[C@@]3(C)C(=O)O)C2CC1 (stereo partly drawn),-4.7%,14.0%,u,-9.8%,x,4.2%[12.7 µM]
SMILES,L3MBTL1 block,HP1b chromo inh,JMJD2A Tudor inh,BAZ2B block,Sfp PPTase inh,G9a inh
CCCCNC(=O)C1CCN(Cc2ccc(OCc3ccccc3)c(OC)c2)CC1,0.4%,-21.0%,22.4µM*,u,-8.3%,14.1µM*
N#Cc1cccc(NC(=O)Cn2c3[n+](c4ccc(C(F)(F)F)cc42)CCCCC3)c1,4.2%,0.9%,-14.8%,2.5%,-0.8%,8.91µM*
O=C1CC(c2ccco2)CC(O)=C1C=Nc1cc(Cl)ccc1O (stereo not drawn),35.5µM*,u,79.4µM*,44.7µM*,-23.7%,u
CCCCNS(=O)(=O)c1ccc(C)c(-c2nnc3c4ccccc4c(C)nn23)c1,x,31.8%,1.7%,-1.2%,x,-1.0%[59 µM]
N#CN1CCC(NC(=O)c2ccc(C(F)(F)F)cc2)CC1,x,x,-12.3%,x,x,x
CC(=O)Oc1cccc(C)c1,x,x,x,x,-12.1%,23.0%[59 µM]
CCCCCn1ncc2c3sc(C)cc3n(C)c2c1=O,x,x,16.4%,x,x,x
Cc1nc(CNC(=O)CC2C(=O)NCCN2Cc2ccc(F)cc2)cs1 (stereo not drawn),x,52.9%,0.0%,-19.6%,3.7%,50.1µM*
CCCC(c1nnnn1CCOC)N(Cc1cc2cc(C)c(C)cc2[nH]c1=O)CC1CCCO1 (stereo not drawn),2.0%,-4.5%,-16.8%,-26.0%,10µM*,-16.3%[12.7 µM]
CCN(CC)CCCNC(=O)c1nn(C)c2c1CS(=O)(=O)c1ccccc1-2,x,15.9%,-15.5%,-7.5%,x,25.1µM*
COc1cc(C2C(C(=O)c3ccco3)=C(O)C(=O)N2CC2CCCO2)ccc1O (stereo not drawn),x,10.5%,u,u,4.5%,50.1µM*
COc1cccc(/C=N/NC(=O)c2oc3nc(-c4ccccc4)cc(-c4ccco4)c3c2N)c1,-12.6%,36.9%,-9.7%,-19.6%,-12.8%,31.6µM*
N#C/C(=C\c1ccc(-c2ccc(C(=O)O)cc2)o1)C(=O)NCC1CCCO1 (stereo not drawn),u,7.6%,-16.6%,u,4.4%,10µM*
CCN(CC(=O)Nc1ccc(Br)cc1)CC(=O)Nc1cc(C)on1,-7.8%,20.8%,-4.8%,14.4%,x,79.4µM*
Cc1ccc(NC2(c3ccccc3)C(=O)c3ccccc3C2=O)cc1F,x,-21.9%,u,u,x,12.6µM*
Cc1oc(-c2ccc(C(=O)Nc3cccc(C(F)(F)F)c3)cc2)nc1CSc1ccccc1,x,25.7%,-14.1%,-14.6%,x,-0.8%[59 µM]
Cc1cc(C)c2nc(-c3ccccn3)cc(C(=O)Nc3ccc(S(=O)(=O)Nc4onc(C)c4C)cc3)c2c1,u,50.1µM*,56.2µM*,35.5µM*,35.5µM*,12.6µM*
CC(=O)N1CCc2c(sc(NC(=O)c3cccc(N4C(=O)CCC4=O)c3)c2C(N)=O)C1,x,26.2%,0.3%,-26.9%,-16.8%,44.7µM*
CCOC(=O)Cc1csc(NC(=O)c2ccc(NC(C)=O)cc2)n1,-3.9%,16.3%,20µM*,-37.4%,-8.7%,u
COCCCn1c(=S)[nH]c2ccc(N3CCOCC3)cc2c1=O,-2.5%,33.8%,u,8.6%,-8.1%,u
CCCC(c1nnnn1CC(=O)OCC)N(Cc1cc2c(C)cc(C)cc2[nH]c1=O)C1CCCC1 (stereo not drawn),-2.1%,26.1%,-23.4%,-38.4%,-13.2%,28.2µM*
Cc1ccc(C(=O)CSc2nnc(-c3ccccc3N)n2C)cc1,0.2%,25.0%,-16.4%,-34.9%,-6.4%,-0.8%[2.33 µM]
CS(=O)(=O)Nc1cccc(-c2nccc(NCc3ccccc3)n2)c1,x,x,x,x,-3.8%,x
